Source: PubChem BioAssay
Many of the other results were omitted from the sample, so hits are more common in it than they were.
CD40 NFkB inh: CD40 pathway inhibition in BL2 cells; BL2 NF-kB luciferase reporter, CD40L-induced, 4 h; inhibition, % at 10 µM; 83,000 compounds, 0.94% hits; AID 1053188;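 active = mean inhibition of at least 50% with a set share of replicates also reaching that level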;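 also: 0% = neutral control wells and 100% = IKK inhibitor VII at 50 µM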
* hit, by the source's call; ! = not active in a repeat; [ ] = remark or other dose.

SMILES	CD40 NFkB inh
CC(=O)Nc1ccc(S(=O)(=O)N(CCCN2CCOCC2)Cc2cccs2)cc1	3
O=C(Nc1ccccc1Cl)N1[C@@H]2CNC[C@H]1C2c1ccc(/C=C/c2ccccc2)cc1 (stereo partly drawn)	58*!
C[C@H](CO)N1C[C@H](C)[C@H](CN(C)S(=O)(=O)Cc2ccccc2)OCc2ccccc2-c2c(n(C)c3ccccc23)C1=O	9
COCC(=O)N1CC2(C1)CN(C(=O)Nc1ccccc1F)[C@H](CO)c1[nH]c3cc(OC)ccc3c12	-5[25 µM]
CO[C@@H]1CC[C@@H]2CCOc3ccc(C#N)cc3C(=O)N(C)C[C@@H](c3ccccc3)CC(=O)N(C)C[C@H]1O2	13[25 µM]
Cc1cc(C(=O)COC(=O)CNC(=O)c2ccccc2)c(C)n1CC1CCCO1 (stereo not drawn)	58*
Cc1ccc(-c2nnc(CCC(=O)NCC3C4CC5CC(C4)CC3C5)o2)s1 (stereo not drawn)	-77
N#C[C@H]1[C@H](c2ccc(C#Cc3ccccc3F)cc2)[C@@H](CO)N1C(=O)c1cccnc1	70*[25 µM]
c1ccc(-n2nnc3c(N4CCOCC4)ncnc32)cc1	68*
CS(=O)(=O)N(CC(=O)NCc1ccco1)c1ccc(OCc2ccccc2)cc1	-12
CC(C)C[C@@H]1COCn2nncc2CCCC(=O)N1	-4[25 µM]
COc1ccc([C@@H]2CC=CC[C@H](C)Oc3ccccc3C(=O)N(C)[C@@H](Cc3ccccc3)C(=O)N2)c(OC)c1 (mixture of isomers)	-3[25 µM]
Cc1nn(CC(=O)N(C)C2CCS(=O)(=O)C2)c(C)c1S(=O)(=O)N(C)C (stereo not drawn)	2
CC(=O)N/C(N)=N/c1nc(=O)c2ccccc2s1	-97
COc1cccc(C#Cc2ccc([C@@H]3[C@@H](C#N)N(C(=O)c4ccccn4)[C@H]3CO)cc2)c1	-23[25 µM]
O=C(NC1=NCCS1)c1ccc(OCC2CCCO2)cc1 (stereo not drawn)	6
C[C@@H]1CN([C@H](C)CO)C(=O)c2ccccc2-c2ccccc2CO[C@@H]1CN(C)Cc1cccc2c1OCCCO2	-5[25 µM]
COCCNC(=O)C[C@@H]1C[C@H]2c3cc(NC(=O)NC4CCCCC4)ccc3O[C@H]2[C@@H](CO)O1	6
O=C(C1CCC1)N1C[C@@H]2[C@H](c3ccccc31)[C@H](CO)N2C(=O)c1ccccc1F	4
COc1cc2cc(C(=O)Nc3ccc4c(c3)OCCO4)[nH]c2cc1OC	60*
OCC[n+]1ccc(/C=C/c2c[nH]c3ccccc23)cc1	5
CC1Cc2ccccc2N1c1ncnc(N)c1[N+](=O)[O-] (stereo not drawn)	54*
COc1ccc2[nH]cc(C3N4CC5(C)CN3CC(C)(C4)C5=O)c2c1 (stereo not drawn)	8
C/C=C/c1ccc([C@H]2[C@@H](CO)N(Cc3ccccn3)[C@H]2CNC(C)=O)cc1	6
O=C(c1cccnc1)N1C[C@@H]2N[C@H](C1)C2c1ccc(-c2cccnc2)cc1 (stereo partly drawn)	11
SMILES	CD40 NFkB inh
CC(=NNc1nc2ccccc2s1)c1ccncn1	63*
CCOC(=O)N1CCN(S(=O)(=O)c2ccc3c(c2)CCN3C(=O)C2CCC2)CC1	3
CCCCCCCN1N=C(C)C(C(=O)c2ccccc2)C1=O (stereo not drawn)	11
COc1ccc(NC(=O)N(C)C[C@H]2OCCCC[C@@H](C)Oc3ccc(NC(=O)Nc4ccccc4)cc3C(=O)N([C@@H](C)CO)C[C@H]2C)cc1	-7
Cc1ccccc1S(=O)(=O)N1[C@@H]2CNC[C@H]1C2c1ccc(/C=C/c2ccccc2)cc1 (stereo partly drawn)	51*!
O=C(NC1CCCC1)[C@@H]1[C@@H](CO)[C@@H]2Cn3c(cccc3=O)[C@@H]2N1CC1CCOCC1	-2
CCOC(=O)COc1ccc2c(=O)c(-c3ccccc3)coc2c1	-13
COc1cc(/C=N/n2cnnc2)ccc1OC(=O)c1cccnc1	19
CCCN(C(=O)CSc1nnc(-c2ccncc2)n1CCC)c1c(N)n(Cc2ccccc2)c(=O)[nH]c1=O	10
CCCNC(=O)[C@@H]1[C@@H](CO)[C@@H]2Cn3c(ccc(-c4ccccc4F)c3=O)[C@@H]2N1C(=O)C1CCC1	-8[25 µM]
COc1ccccc1NC(=O)Nc1ccc2c(c1)OCCO2	-75
O=C(Nc1nccs1)C1CC(=O)N(c2ccc(F)cc2)C1 (stereo not drawn)	1
CNC[C@H]1Oc2ccc(N)cc2CC(=O)N(C)C[C@H]1C	17
O=C(C1CCCC1)N1C[C@@H]2N[C@H](C1)C2c1ccc(-c2ccccc2F)cc1 (stereo partly drawn)	-9
CCCNC(=O)N1CC2(C1)CN(C(=O)CN1CCOCC1)[C@@H](CO)c1[nH]c3cc(OC)ccc3c12	-9[25 µM]
CCCNC(=O)N1[C@H](CO)[C@H](c2ccccc2-c2cccc(OC)c2)[C@@H]1C#N	36[25 µM]
O=C(NCC(F)(F)F)[C@@H]1[C@@H](CO)[C@@H]2Cn3c(cccc3=O)[C@@H]2N1Cc1cccc(F)c1	-16
